# Laboratory results published in PubChem BioAssay (EPA / NIEHS).
# Activity calls are given as the source filed them. How the source made its calls: active means hit-call score of the fitted dose curve at least 0.9, where 1 is the maximum; inactive means score below 0.9.
# Tests used:
# Details in all cases: mRNA level, 48 h; actives raise or lower the signal
# [1] = read-out: Cytochrome P450 (CYP24A1), CYP24A1 (gene 1591); experiment: LTEA_HepaRG_CYP24A1: Life Technologies and Expression Analysis (LTEA) Assay for Cytochrome P450 (CYP24A1) using HepaRG (AID 2283478)
# How it was run: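 Gene expression of CYP24A1 by TaqMan qRT-PCR in HepaRG after 48 h treatment, highest concentration 100 uM; activity fitted in both directions relative to DMSO vehicle.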
# [2] = read-out: Cytochrome P450 (CYP1A2), CYP1A2 (gene 1544); experiment: LTEA_HepaRG_CYP1A2: Life Technologies and Expression Analysis (LTEA) Assay for Cytochrome P450 (CYP1A2) using HepaRG (AID 2283479)
# How it was run: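 In duplicate wells, HepaRG cultures maintained in 0.5% DMSO were treated 48 h across an 8-point, half-log series topping at 100 uM; phenobarbital (1 mM) served as induction control. Expression was read by qRT-PCR.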
# [3] = read-out: cysteine-aspartic acid protease (CASP8), CASP8 (gene 841); experiment: LTEA_HepaRG_CASP8: Life Technologies and Expression Analysis (LTEA) Assay for cysteine-aspartic acid protease (CASP8) using HepaRG (AID 2283480)
# How it was run: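 Differentiated human HepaRG cells, plated 48 h then switched to serum-free induction medium, were exposed in duplicate for 48 h to 8 half-log concentrations up to 100 uM in 0.5% DMSO. CASP8 mRNA was quantified by qRT-PCR, normalized to ACTB/GAPDH/POLR2A.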
# [4] = read-out: Cytochrome P450 (CYP2B6), CYP2B6 (gene 1555); experiment: LTEA_HepaRG_CYP2B6: Life Technologies and Expression Analysis (LTEA) Assay for Cytochrome P450 (CYP2B6) using HepaRG (AID 2283481)
# How it was run: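 Human HepaRG, 48 h dosing, 0.5% DMSO vehicle, top dose 100 uM. CYP2B6 transcript by qRT-PCR, housekeeping-normalized, bidirectional curve fit.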
# [5] = read-out: Cytochrome P450 2C19 (Homo sapiens) (UniProt P33261); experiment: LTEA_HepaRG_CYP2C19: Life Technologies and Expression Analysis (LTEA) Assay for CYP2C19 using HepaRG (AID 2283482)
# How it was run: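 Endpoint: CYP2C19 mRNA change, bidirectional fit vs 0.5% DMSO. Cells: HepaRG, 48 h exposure, eight-point series topping at 100 uM. Quantitation: qRT-PCR normalized to ACTB, GAPDH, POLR2A.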
# [6] = read-out: CYP2C8 (gene 1558); experiment: LTEA_HepaRG_CYP2C8: Life Technologies and Expression Analysis (LTEA) Assay for CYP2C8 using HepaRG (AID 2283483)
# How it was run: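 Differentiated human HepaRG cells were exposed for 48 h in serum-free induction medium to eight half-log concentrations up to 100 uM in 0.5% DMSO, in duplicate. CYP2C8 mRNA was measured by TaqMan qRT-PCR, normalized to ACTB, GAPDH and POLR2A, and fitted bidirectionally against DMSO.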
# [7] = read-out: CYP2C9 (gene 1559); experiment: LTEA_HepaRG_CYP2C9: Life Technologies and Expression Analysis (LTEA) Assay for CYP2C9 using HepaRG (AID 2283484)
# How it was run: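 Differentiated human HepaRG cells were exposed 48 h in serum-free induction medium to eight half-log concentrations up to 100 uM in 0.5% DMSO. CYP2C9 mRNA was measured by qRT-PCR, normalized to ACTB, GAPDH and POLR2A, and fitted bidirectionally against DMSO.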
# [8] = read-out: CYP2E1 (gene 1571); experiment: LTEA_HepaRG_CYP2E1: Life Technologies and Expression Analysis (LTEA) Assay for CYP2E1 using HepaRG (AID 2283485)
# How it was run: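 HepaRG cells, plated 48 h, then exposed 48 h in serum-free induction medium to eight half-log concentrations from 100 uM in 0.5% DMSO, duplicate. CYP2E1 mRNA by qRT-PCR, normalized to ACTB/GAPDH/POLR2A; bidirectional fit versus DMSO.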
# [9] = read-out: CYP4A11 (gene 1579); experiment: LTEA_HepaRG_CYP4A11: Life Technologies and Expression Analysis (LTEA) Assay for CYP4A11 using HepaRG (AID 2283486)
# How it was run: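 Human hepatic HepaRG cultures receive duplicate 48 h exposures across a concentration-response series topping at 100 uM. Expression changes in CYP4A11 are measured by qRT-PCR relative to DMSO controls.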
# [10] = read-out: Cytochrome P450 3A4 (Homo sapiens) (UniProt P08684); experiment: LTEA_HepaRG_CYP3A4: Life Technologies and Expression Analysis (LTEA) Assay for CYP3A4 using HepaRG (AID 2283487)
# How it was run: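 HepaRG, 48 h exposure, 8-pt CRC from 100 uM (half-log), 0.5% DMSO, duplicates; serum-free induction medium. Readout: CYP3A4 mRNA, qRT-PCR, ACTB/GAPDH/POLR2A normalization. Bidirectional fit vs DMSO.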
# Cytochrome P450 2C19 (Homo sapiens), sequence (P33261 whole entry, looked up): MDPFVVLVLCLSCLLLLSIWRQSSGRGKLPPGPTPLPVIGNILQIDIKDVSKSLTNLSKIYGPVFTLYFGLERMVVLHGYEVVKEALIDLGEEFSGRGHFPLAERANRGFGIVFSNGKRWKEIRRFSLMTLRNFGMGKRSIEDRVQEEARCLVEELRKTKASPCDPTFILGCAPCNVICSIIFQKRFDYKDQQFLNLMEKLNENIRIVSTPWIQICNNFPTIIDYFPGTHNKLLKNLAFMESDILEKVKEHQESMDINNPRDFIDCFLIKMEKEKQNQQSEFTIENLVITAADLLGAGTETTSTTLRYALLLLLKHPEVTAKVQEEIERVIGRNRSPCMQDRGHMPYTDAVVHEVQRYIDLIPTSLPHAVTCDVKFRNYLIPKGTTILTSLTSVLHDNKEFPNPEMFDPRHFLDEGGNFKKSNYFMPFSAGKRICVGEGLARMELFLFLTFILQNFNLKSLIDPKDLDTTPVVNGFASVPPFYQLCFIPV
# Cytochrome P450 3A4 (Homo sapiens), sequence (P08684 whole entry, looked up): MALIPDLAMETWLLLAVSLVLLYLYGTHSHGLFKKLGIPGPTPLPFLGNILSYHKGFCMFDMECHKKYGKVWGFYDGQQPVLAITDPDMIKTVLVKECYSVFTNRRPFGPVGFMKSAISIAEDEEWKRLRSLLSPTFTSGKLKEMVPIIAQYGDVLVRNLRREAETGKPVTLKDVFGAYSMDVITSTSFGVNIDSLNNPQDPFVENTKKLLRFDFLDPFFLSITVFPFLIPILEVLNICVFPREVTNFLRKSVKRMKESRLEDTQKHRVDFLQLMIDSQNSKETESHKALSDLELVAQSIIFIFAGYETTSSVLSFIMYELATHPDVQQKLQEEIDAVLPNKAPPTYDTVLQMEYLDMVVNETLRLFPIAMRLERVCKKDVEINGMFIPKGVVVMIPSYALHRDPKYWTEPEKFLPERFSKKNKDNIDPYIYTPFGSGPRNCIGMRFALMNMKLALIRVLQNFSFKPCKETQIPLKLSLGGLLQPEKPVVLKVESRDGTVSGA
SMILES,outcome [1],AC50 [2],outcome [3],AC50 [4],AC50 [5],AC50 [6],AC50 [7],AC50 [8],AC50 [9],outcome [4],outcome [5],outcome [6],outcome [7],outcome [8],outcome [9],outcome [2],AC50 [10],outcome [10]
COC(=O)[C@H]1[C@H]2C[C@@H]3c4[nH]c5cc(OC)ccc5c4CCN3C[C@H]2C[C@@H](OC(=O)c2cc(OC)c(OC)c(OC)c2)[C@@H]1OC,inactive,9.74 µM (active),inactive,61.7 µM (active),63.4 µM (active),63.5 µM (active),60.9 µM (active),49.3 µM (active),48.8 µM (active),–,–,–,–,–,–,–,–,–
O=C(O)c1[nH]n(-c2ccc(S(=O)(=O)O)cc2)c(=O)c1N=Nc1ccc(S(=O)(=O)O)cc1,inactive,14.8 µM (active),inactive,–,–,–,–,–,–,inactive,inactive,inactive,inactive,inactive,inactive,–,–,–
OCC(CO)n1cnc(-c2ccc(F)cc2)c1-c1ccnc(Oc2ccccc2)n1,inactive,–,inactive,22.6 µM (active),12.4 µM (active),–,–,15.5 µM (active),16.9 µM (active),–,–,inactive,inactive,–,–,inactive,–,–
Cc1ccc(-c2cc(C(F)(F)F)nn2-c2ccc(S(N)(=O)=O)cc2)cc1,inactive,15.8 µM (active),inactive,90.2 µM (active),23.6 µM (active),–,–,38.2 µM (active),6 µM (active),–,–,inactive,inactive,–,–,–,–,–
Cc1occc(=O)c1O,inactive,–,inactive,–,–,–,–,–,–,inactive,inactive,inactive,inactive,inactive,inactive,inactive,–,–
CSc1ccc(Oc2ccc(S(N)(=O)=O)cc2CN(C)C)cc1C,inactive,50 µM (active),inactive,12.1 µM (active),–,–,–,47.6 µM (active),77.5 µM (active),–,inactive,inactive,inactive,–,–,–,–,–
CC(C)(O)c1ccc(CNC(=O)c2cccnc2Oc2ccc(F)cc2)cc1,inactive,–,inactive,0.432 µM (active),8.99 µM (active),–,–,37.9 µM (active),10.2 µM (active),–,–,inactive,inactive,–,–,inactive,8.47 µM (active),–
Cc1cn([C@H]2C=C[C@@H](CO)O2)c(=O)[nH]c1=O,inactive,–,inactive,10.3 µM (active),–,–,–,–,–,–,inactive,inactive,inactive,inactive,inactive,inactive,–,–
O=C(Oc1ccccc1)c1cccc(C(=O)Oc2ccccc2)c1,inactive,52.2 µM (active),inactive,15.9 µM (active),–,–,–,–,–,–,inactive,inactive,inactive,inactive,inactive,–,–,–
NCCOCCOCCN,inactive,–,inactive,–,–,–,–,–,–,inactive,inactive,inactive,inactive,inactive,inactive,inactive,–,–
CCCCCCCCCCCCCCOS(=O)(=O)O,inactive,–,inactive,85.6 µM (active),–,12.6 µM (active),64.4 µM (active),42.3 µM (active),4.9 µM (active),–,inactive,–,–,–,–,inactive,–,–
O=C1NC(=O)C(c2ccccc2)(c2ccccc2)N1,inactive,50 µM (active),inactive,1.18 µM (active),14.1 µM (active),13.1 µM (active),–,29.7 µM (active),12.1 µM (active),–,–,–,inactive,–,–,–,–,–
CC(=O)O,inactive,–,inactive,–,–,–,–,–,–,inactive,inactive,inactive,inactive,inactive,inactive,inactive,–,–
CCCCOC(=O)CCCCC(=O)OCCCC,inactive,50 µM (active),inactive,–,–,–,–,–,–,inactive,inactive,inactive,inactive,inactive,inactive,–,–,–
CCCC(=O)O,inactive,–,inactive,–,–,–,–,–,–,inactive,inactive,inactive,inactive,inactive,inactive,inactive,–,–
CCOCCOCCO,inactive,–,inactive,–,–,–,–,–,–,inactive,inactive,inactive,inactive,inactive,inactive,inactive,–,inactive
CN(C)CCCN(C)CCCN(C)C,inactive,–,inactive,–,–,–,–,–,–,inactive,inactive,inactive,inactive,inactive,inactive,inactive,–,–
COC(=O)CCCC(=O)OC,inactive,–,inactive,–,–,–,–,–,–,inactive,inactive,inactive,inactive,inactive,inactive,inactive,–,–
C/C=C/C=C/C(=O)O,inactive,–,inactive,–,–,–,–,–,–,inactive,inactive,inactive,inactive,inactive,inactive,inactive,–,–
CCc1cc(C2=C(C(=O)O)N(c3ccccc3C(F)(F)F)S(=O)(=O)c3ccccc32)cc2c1OCO2,inactive,–,inactive,90.5 µM (active),91.9 µM (active),91.7 µM (active),86.1 µM (active),56.8 µM (active),39.7 µM (active),–,–,–,–,–,–,inactive,–,–
